This note sets out measurements from the supplement of paper PMC9254222.

In the test the test system is HEK293T (UBE3A T485A transfected, BAR Wnt reporter). The experiment in a line: Wnt reporter firefly/Renilla luciferase ratio relative to plate median (fold (linear ratio)); higher = more Wnt/beta-catenin reporter activation. As to conditions: 24 h. The method, boiled down:
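HEK293T cells were grown in DMEM with 10% FBS at 37°C and 5% CO2, at 4500 cells/well in white 384-well plates. They were transfected with a BAR firefly luciferase Wnt reporter, TK-Renilla and an expression plasmid using Fugene 6. Four hours later, robots dosed the chemicals at 0.01–100 uM for 24 h, followed by Dual-Glo luciferase readout. Wnt activity (firefly/Renilla ratio) and cell health (raw Renilla) were median-centred per plate, averaged over four biological replicates.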

Whole data set: some 1,100 compounds, median “Wnt reporter firefly/Renilla luciferase ratio relative to plate median” near 1.1, cut for the highest 2% near 1.6. The sample holds the highest values, similar compounds and a random draw of the others, so the mix is not that of the screen.

Regarding `CCCCCCCCOc1ccc(C(=O)c2ccccc2)c(O)c1` [Octabenzone], the “Wnt reporter firefly/Renilla luciferase ratio” value stood at 1.12 (concentration: 0.1 uM), 1.08 (concentration: 1 uM), 0.916 (concentration: 10 uM) and 1.2 (concentration: 100 uM).

As for `O=C(O)c1cn(C2CC2)c2cc(N3CCNCC3)c(F)cc2c1=O` [Ciprofloxacin], the “Wnt reporter firefly/Renilla luciferase ratio” value (concentration: 0.01 uM) stood at 0.979; the “Wnt reporter firefly/Renilla luciferase ratio” value (concentration: 0.1 uM) turned out to be 0.853; the “Wnt reporter firefly/Renilla luciferase ratio” value (concentration: 1 uM) was 1.01; the “Wnt reporter firefly/Renilla luciferase ratio” value (concentration: 10 uM) is 0.882; the “Wnt reporter firefly/Renilla luciferase ratio” value (concentration: 100 uM) was 1.74.

`NC(=O)N1c2ccccc2C=Cc2ccccc21` [Carbamazepine]: the “Wnt reporter firefly/Renilla luciferase ratio” value came out at 1.35 (concentration: 0.1 uM), 0.977 (concentration: 1 uM), 0.997 (concentration: 10 uM) and 0.929 (concentration: 100 uM).

For the compound `OCC1OC(n2cnc3c(NC4CCCC4)ncnc32)C(O)C1O` (stereo not drawn) [N6-Cyclopentyl adenosine], the “Wnt reporter firefly/Renilla luciferase ratio” value (concentration: 0.01 uM) worked out at 1.31; the “Wnt reporter firefly/Renilla luciferase ratio” value (concentration: 0.1 uM) worked out at 1.15; the “Wnt reporter firefly/Renilla luciferase ratio” value (concentration: 1 uM) was 1.06; the “Wnt reporter firefly/Renilla luciferase ratio” value (concentration: 10 uM) stood at 1.05; the “Wnt reporter firefly/Renilla luciferase ratio” value (concentration: 100 uM) amounted to 1.18.

On to `C#CCOC(=O)[C@@H](C)Oc1ccc(Oc2ncc(Cl)cc2F)cc1` [Clodinafop-propargyl], for which the “Wnt reporter firefly/Renilla luciferase ratio” value (concentration: 0.01 uM) amounted to 1.28; the “Wnt reporter firefly/Renilla luciferase ratio” value (concentration: 0.1 uM) stood at 1.37; the “Wnt reporter firefly/Renilla luciferase ratio” value (concentration: 1 uM) was 1.14; the “Wnt reporter firefly/Renilla luciferase ratio” value (concentration: 10 uM) was determined as 1.25; the “Wnt reporter firefly/Renilla luciferase ratio” value (concentration: 100 uM) is 0.479.

As for `c1ccc2ccccc2c1` [Naphthalene], the “Wnt reporter firefly/Renilla luciferase ratio” value runs as follows: (concentration: 0.1 uM) 1.17; (concentration: 1 uM) 1.18; (concentration: 10 uM) 1.32; (concentration: 100 uM) 1.48.
